The values below come from PMC8384837, “Expanding the binding specificity for RNA recognition by a PUF domain”.

What all share (experiment): yeast three-hybrid, YBZ-1, SC-Leu-His + 0.5 mM 3-AT, 4 days
Conditions in all cases: tags: N-Gal4 AD-HA kept; label: inside an RPR1-promoter hybrid RNA with tandem MS2 sites; ssRNA

Assay [1] addresses PUM1 PUF domain R2-AFS (Homo sapiens, UniProt Q14671 828-1176, N899A;Y900F;Q903S). The essentials: (§1)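 Sequencing with Illumina followed PCR amplification of the repeat regions from transformants grown four days on SC-Leu (input) or SC-Leu-His + 0.5 mM 3-AT (selection). The transformants were strain YBZ-1 with a LexA–MS2 coat fusion and a HIS3 reporter, carrying Pumilio-1 PUF domain libraries and matching RNA elements. The interaction score is the log change in variant frequency from input to selection, computed in log2 with a pseudocount of 1 for absent variants.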

Assay [2] concerns the target PUM1 PUF domain R2-LFG (Homo sapiens, UniProt Q14671 828-1176, N899L;Y900F;Q903G). The gist of the method: as §1
Assay [3] deals with PUM1 PUF domain R4-GNL (Homo sapiens, UniProt Q14671 828-1176, N971G;H972N;Q975L). The essentials:
as §1

Assay [4] deals with PUM1 PUF domain R4-PWK (Homo sapiens, UniProt Q14671 828-1176, N971P;H972W;Q975K). The essentials: as §1
Assay [5] concerns the target PUM1 PUF domain R4-SMC (Homo sapiens, UniProt Q14671 828-1176, N971S;H972M;Q975C). The gist of the method:
as §1

Assay [6] concerns the target PUM1 PUF domain R7-RGS (Homo sapiens, UniProt Q14671 828-1176, S1079R;N1080G;E1083S). The essentials:
as §1

Assay [7] deals with PUM1 PUF domain R3-LFC (Homo sapiens, UniProt Q14671 828-1176, C935L;R936F;Q939C). The essentials: as §1
The target in assay [8] is PUM1 PUF domain R5-RFP (Homo sapiens, UniProt Q14671 828-1176, C1007R;R1008F;Q1011P). The gist of the method: as §1
Assay [9] addresses PUM1 PUF domain R8-PYG (Homo sapiens, UniProt Q14671 828-1176, N1122P;Q1126G). The gist of the method: as §1
Assay [10] deals with PUM1 PUF domain R5-KKE (Homo sapiens, UniProt Q14671 828-1176, C1007K;R1008K;Q1011E). The essentials:
as §1

For “GGCUAGAACUAGUGGAUCCCCCGGCGCCCGGCGGCUCGAGCCCGGGUAAGUGUAAAAAGUCUGCAUGCCGCCGGGCGCCAUGCCUGCAGGUCGACUCUAGAAAACAUG”, the binding signal in assay [1] is 3.67 log2 enrichment (interaction score); in assay [2] it was 3.76 log2 enrichment (interaction score).
Turning to “GGCUAGAACUAGUGGAUCCCCCGGCGCCCGGCGGCUCGAGCCCGGGUAAGUGUACAUAGUCUGCAUGCCGCCGGGCGCCAUGCCUGCAGGUCGACUCUAGAAAACAUG”, the binding signal in assay [3] is 1.04 log2 enrichment (interaction score); in assay [4], 6.55 log2 enrichment (interaction score).
In the case of “GGCUAGAACUAGUGGAUCCCCCGGCGCCCGGCGGCUCGAGCCCGGGUAAGUGUAUAUAGUCUGCAUGCCGCCGGGCGCCAUGCCUGCAGGUCGACUCUAGAAAACAUG”, the binding signal in assay [5] was 2.83 log2 enrichment (interaction score); in assay [3] it was 3.47 log2 enrichment (interaction score); in assay [4], 6.97 log2 enrichment (interaction score).
Consider “GGCUAGAACUAGUGGAUCCCCCGGCGCCCGGCGGCUCGAGCCCGGGUAAGUUUAAAUAGUCUGCAUGCCGCCGGGCGCCAUGCCUGCAGGUCGACUCUAGAAAACAUG”, for which the binding signal in assay [6] was 3.37 log2 enrichment (interaction score).
For the sequence “GGCUAGAACUAGUGGAUCCCCCGGCGCCCGGCGGCUCGAGCCCGGGUAAGUGUAAGUAGUCUGCAUGCCGCCGGGCGCCAUGCCUGCAGGUCGACUCUAGAAAACAUG”, the binding signal in assay [7] is 5.61 log2 enrichment (interaction score).
As for “GGCUAGAACUAGUGGAUCCCCCGGCGCCCGGCGGCUCGAGCCCGGGUAAGUGUAAAUAGUCUGCAUGCCGCCGGGCGCCAUGCCUGCAGGUCGACUCUAGAAAACAUG”, the binding signal was 3.15 log2 enrichment (interaction score) in assay [5], 2.31 log2 enrichment (interaction score) in assay [8], 1.81 log2 enrichment (interaction score) in [9] and 1.84 log2 enrichment (interaction score) in [7].
With “GGCUAGAACUAGUGGAUCCCCCGGCGCCCGGCGGCUCGAGCCCGGGUAAGUGUAAAGAGUCUGCAUGCCGCCGGGCGCCAUGCCUGCAGGUCGACUCUAGAAAACAUG”, the binding signal in [2] was 0.94 log2 enrichment (interaction score).
“GGCUAGAACUAGUGGAUCCCCCGGCGCCCGGCGGCUCGAGCCCGGGUAAGCGUAAAUAGUCUGCAUGCCGCCGGGCGCCAUGCCUGCAGGUCGACUCUAGAAAACAUG”: the binding signal in assay [9] was 2.76 log2 enrichment (interaction score).
Regarding “GGCUAGAACUAGUGGAUCCCCCGGCGCCCGGCGGCUCGAGCCCGGGUAAGUGUCAAUAGUCUGCAUGCCGCCGGGCGCCAUGCCUGCAGGUCGACUCUAGAAAACAUG”, the figures for the binding signal in assay [10] and in assay [8] were 5.07 log2 enrichment (interaction score) and 4.87 log2 enrichment (interaction score), respectively.
Take “GGCUAGAACUAGUGGAUCCCCCGGCGCCCGGCGGCUCGAGCCCGGGUAAGUCUAAAUAGUCUGCAUGCCGCCGGGCGCCAUGCCUGCAGGUCGACUCUAGAAAACAUG”: in assay [6], the binding signal is 1.66 log2 enrichment (interaction score).
